Where “and” joins values, the source holds several entries; their conditions need not be identical. Equal values may be shown once. Records with an inconclusive call do not appear. A structure can be active in one record and inactive in another. Calls of active or inactive are those of the source. Rule for the calls, unless noted: active = hit-call score of the fitted dose curve at least 0.9, where 1 is the maximum; inactive = score below 0.9.
Tests used:
[1] = target: human RAR-related Orphan Receptor beta (RORb), RORB (gene 6096) (UniProt Q92753); test: ATG_RORb_TRANS: Attagene TRANS-FACTORIAL HepG2 Assay for human RAR-related Orphan Receptor beta (RORb) (AID 2283010; active = hit-call score of the fitted dose curve at least 0.9, where 1 is the maximum)
Method in brief: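 In this TRANS-format test, human HepG2 cells express chimeric NR-Gal4 fusion proteins driving GAL4-UAS reporters. After 24 h dosing, reporter transcripts are measured by fluorescent RT-PCR/capillary electrophoresis, with DMSO as negative control.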

[2] = target: human RAR-related Orphan Receptor gamma (RORg), RORC (gene 6097) (UniProt P51449); test: ATG_RORg_TRANS: Attagene TRANS-FACTORIAL HepG2 Assay for human RAR-related Orphan Receptor gamma (RORg) (AID 2283011; active = hit-call score of the fitted dose curve at least 0.9, where 1 is the maximum)
Method in brief: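 First, HepG2 liver cells were transfected with GAL4-UAS-driven reporter constructs and the RORg-Gal4 fusion. Next, they were treated with chemical for 24 h. Finally, reporter mRNA was quantified by RT-PCR and capillary electrophoresis, with upward activity fitted against DMSO.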

[3] = target: Retinoic acid receptor RXR-alpha (Homo sapiens) (UniProt P19793); test: ATG_RXRa_TRANS: Attagene TRANS-FACTORIAL HepG2 Assay for human Retinoid X Receptor alpha (RXRa) (AID 2283012; active = hit-call score of the fitted dose curve at least 0.9, where 1 is the maximum)
Method in brief: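 Cells (HepG2) carried transiently transfected GAL4-responsive reporter units. Following a 24 h chemical incubation, reporter mRNA induction was read via RT-PCR fragment analysis; DMSO served as negative control and baseline.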

[4] = target: human Retinoid X Receptor beta (RXRb), RXRB (gene 6257) (UniProt P28702); test: ATG_RXRb_TRANS: Attagene TRANS-FACTORIAL HepG2 Assay for human Retinoid X Receptor beta (RXRb) (AID 2283013; active = hit-call score of the fitted dose curve at least 0.9, where 1 is the maximum)
Method in brief: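 Multiplexed TRANS reporter assay in HepG2; 24 h dosing; reporter mRNA by RT-PCR/CE fluorescence; gain-of-signal relative to DMSO.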

[5] = read-out: E-selectin (Homo sapiens) (UniProt P16581); test: BSK_3C_Eselectin: BioMAP Diversity Plus: 3C Assay for Eselectin Biomarker Activity (AID 2283015); conditions: primary human endothelial cells (HUVEC); actives raise or lower the signal
Method in brief: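 ELISA read-out of E-selectin on endothelial monolayers after 24 h chemical treatment. Human umbilical vein primary cells served as the system, with DMSO defining baseline activity for bidirectional fitting.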

[6] = read-out: Interleukin-1 alpha (IL1a), IL1A (gene 3552); test: BSK_BE3C_IL1a: BioMAP Diversity Plus: BE3C Assay for Interleukin-1 alpha (IL1a) Biomarker Activity (AID 2283016); conditions: primary human bronchial epithelial cells; actives raise or lower the signal
Method in brief: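 Cultures of primary human bronchial epithelial cells receive test chemical. After 24 h, IL-1a is quantified by ELISA, while parallel wells are fixed in TCA and SRB-stained for total protein. Changes in either direction are fitted relative to DMSO.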

[7] = read-out: Monocyte Chemoattractant Protein-1 (MCP1), CCL2 (gene 6347); test: BSK_3C_MCP1: BioMAP Diversity Plus: 3C Assay for Monocyte Chemoattractant Protein-1 (MCP1) Biomarker Activity (AID 2283017); conditions: primary human endothelial cells (HUVEC); actives raise or lower the signal
Method in brief: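 ELISA read-out of MCP-1 from human umbilical vein endothelial cell cultures harvested 24 h post-dosing. Gain or loss of signal was fitted relative to DMSO.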

[8] = read-out: Monocyte Chemoattractant Protein-1 (MCP1), CCL2 (gene 6347); test: BSK_4H_MCP1: BioMAP Diversity Plus: 4H Assay for Monocyte Chemoattractant Protein-1 (MCP1) Biomarker Activity (AID 2283018); conditions: primary human endothelial cells (HUVEC); actives raise or lower the signal
Method in brief: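 Readout: MCP-1 ELISA on compound-treated HUVEC, sampled 24 h post-dosing. Baseline and negative control DMSO; bidirectional fit. Overt toxicity checked alongside by sulforhodamine B protein staining at time of biomarker measurement.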

[9] = read-out: Human Leukocyte Antigen - DR isotype (HLADR), HLA-DRA (gene 3122); test: BSK_3C_HLADR: BioMAP Diversity Plus: 3C Assay for Human Leukocyte Antigen - DR isotype (HLADR) Biomarker Activity (AID 2283019); conditions: primary human endothelial cells (HUVEC); actives raise or lower the signal
Method in brief: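 ELISA readout of surface HLA-DR on human umbilical vein endothelium, taken 24 h after chemical treatment. Gain- and loss-of-signal were both fitted relative to DMSO.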

[10] = read-out: Interleukin-8 (IL8), CXCL8 (gene 3576); test: BSK_3C_IL8: BioMAP Diversity Plus: 3C Assay for Interleukin-8 (IL8) Biomarker Activity (AID 2283020); conditions: primary human endothelial cells (HUVEC); actives raise or lower the signal
Method in brief: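 Human vascular endothelial cells (umbilical vein) in the 3C system; IL-8 level detected by ELISA at 24 h post-dose, with DMSO as baseline.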

[11] = read-out: Monokine induced gamma interferon (MIG), CXCL9 (gene 4283); test: BSK_3C_MIG: BioMAP Diversity Plus: 3C Assay for Monokine induced gamma interferon (MIG) Biomarker Activity (AID 2283021); conditions: primary human endothelial cells (HUVEC); actives raise or lower the signal
Method in brief: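 After 24 h of treatment, human umbilical vein endothelial cultures (3C system) had their MIG biomarker level determined by ELISA, with DMSO serving as negative control.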

[12] = target: human Vitamin D Receptor (VDR), VDR (gene 7421) (UniProt P11473); test: ATG_VDR_TRANS: Attagene TRANS-FACTORIAL HepG2 Assay for human Vitamin D Receptor (VDR) (AID 2283022; active = hit-call score of the fitted dose curve at least 0.9, where 1 is the maximum)
Method in brief: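 Steps: transfect HepG2 with GAL4-UAS-driven reporter constructs; dose compounds 24 h; isolate RNA, reverse-transcribe, PCR-amplify with 6-FAM-labelled primer extension and HpaI digestion; quantify fragments by capillary electrophoresis relative to DMSO.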

[13] = BSK_3C_SRB: Viability Assessment in the BioMAP Diversity Plus: 3C Assay (AID 2283023); conditions: primary human endothelial cells (HUVEC);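 note: fitted both ways against DMSO so a hit may be signal rise or drop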
Method in brief: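 Absorbance at 560 nm of sulforhodamine B-stained (0.1%) total protein served as a cytotoxicity readout in human umbilical vein endothelial cells, 24 h after chemical treatment. Signal was fitted bidirectionally relative to DMSO.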

[14] = read-out: Matrix Metallopeptidase 1 (MMP1), MMP1 (gene 4312); test: BSK_BE3C_MMP1: BioMAP Diversity Plus: BE3C Assay for Matrix Metallopeptidase 1 (MMP1) Biomarker Activity (AID 2283024); conditions: primary human bronchial epithelial cells; actives raise or lower the signal
Method in brief: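 Dose cells, wait 24 h, run MMP1 ELISA; cells are human bronchial epithelial primaries. Both increases and decreases relative to DMSO counted.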

[15] = BSK_3C_Vis: BioMAP Diversity Plus: 3C Assay for Morphology Visualization (AID 2283025); conditions: primary human endothelial cells (HUVEC);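 note: fitted both ways so gain or loss versus DMSO counts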;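 for AC50: light microscopy image of cell morphology used as background control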
Method in brief: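 Endothelial cells from human umbilical vein were treated with test chemicals for 24 h and inspected by light microscopy for changes in cell conformation.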

[16] = read-out: Pselectin, SELP (gene 6403); test: BSK_4H_Pselectin: BioMAP Diversity Plus: 4H Assay for Pselectin Biomarker Activity (AID 2283026); conditions: primary human endothelial cells (HUVEC); actives raise or lower the signal
Method in brief: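 Human vascular endothelium from umbilical vein; P-selectin measured by ELISA at 24 h post-dose, with cytotoxicity checked by sulforhodamine B total-protein staining in parallel cultures (0.1% SRB after 10% TCA fixation, read at 560 nm).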

[17] = BSK_4H_SRB: Viability Assessment in the BioMAP Diversity Plus: 4H Assay (AID 2283027); conditions: primary human endothelial cells (HUVEC);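 note: cells exposed to compound for 24 h before staining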;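 for AC50: curves fitted both ways versus DMSO so AC50 may be loss or gain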
Method in brief: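 Absorbance at 560 nm of SRB-stained total protein served as the viability read-out in confluent primary human umbilical vein endothelium 24 h after chemical treatment. Curves were fitted bidirectionally against DMSO as negative control.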

[18] = BSK_BE3C_SRB: Viability Assessment in the BioMAP Diversity Plus: BE3C Assay (AID 2283028); conditions: primary human bronchial epithelial cells;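 for AC50: fitted both ways so AC50 may mark signal gain or loss versus DMSO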
Method in brief: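 Cells (human bronchial epithelial, primary) are treated with chemicals, and after 24 h the parallel cultures are fixed in 10% TCA. These are then stained with 0.1% SRB and read at 560 nm. Gain or loss of signal is fitted relative to DMSO.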

[19] = read-out: Thrombomodulin, THBD (gene 7056); test: BSK_3C_Thrombomodulin: BioMAP Diversity Plus: 3C Assay for Thrombomodulin Biomarker Activity (AID 2283029); conditions: primary human endothelial cells (HUVEC); actives raise or lower the signal
Method in brief: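 Thrombomodulin ELISA, human primary HUVEC, 24 h post-dose; data fitted in both directions relative to DMSO.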

[20] = read-out: Urokinase-type plasminogen activator receptor (uPAR), PLAUR (gene 5329); test: BSK_4H_uPAR: BioMAP Diversity Plus: 4H Assay for Urokinase-type plasminogen activator receptor (uPAR) Biomarker Activity (AID 2283030); conditions: primary human endothelial cells (HUVEC); actives raise or lower the signal
Method in brief: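 Cell-surface uPAR ELISA signal, measured 24 h after dosing human umbilical vein endothelial cells, was analyzed with bidirectional fitting relative to DMSO. Parallel SRB staining of total protein tracked overt cytotoxicity.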

Measured: AC50

Chain of human RAR-related Orphan Receptor gamma (RORg), RORC (gene 6097) (P51449 whole entry, looked up, the tested form may be a part): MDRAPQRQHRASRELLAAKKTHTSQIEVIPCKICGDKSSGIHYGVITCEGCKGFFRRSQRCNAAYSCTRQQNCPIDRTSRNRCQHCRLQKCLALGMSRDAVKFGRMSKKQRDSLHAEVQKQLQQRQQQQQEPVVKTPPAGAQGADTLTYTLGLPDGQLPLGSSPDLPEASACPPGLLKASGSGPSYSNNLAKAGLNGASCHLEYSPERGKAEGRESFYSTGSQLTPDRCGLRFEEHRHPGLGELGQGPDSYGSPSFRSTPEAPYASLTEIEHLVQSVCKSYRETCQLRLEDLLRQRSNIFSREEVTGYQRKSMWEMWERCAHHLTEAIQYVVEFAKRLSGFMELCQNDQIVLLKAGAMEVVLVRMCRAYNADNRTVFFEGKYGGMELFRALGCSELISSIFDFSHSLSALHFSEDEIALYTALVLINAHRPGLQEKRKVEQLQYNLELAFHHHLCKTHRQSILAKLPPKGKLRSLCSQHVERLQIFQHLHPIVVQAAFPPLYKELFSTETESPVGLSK
Chain of human Retinoid X Receptor beta (RXRb), RXRB (gene 6257) (P28702 whole entry, looked up): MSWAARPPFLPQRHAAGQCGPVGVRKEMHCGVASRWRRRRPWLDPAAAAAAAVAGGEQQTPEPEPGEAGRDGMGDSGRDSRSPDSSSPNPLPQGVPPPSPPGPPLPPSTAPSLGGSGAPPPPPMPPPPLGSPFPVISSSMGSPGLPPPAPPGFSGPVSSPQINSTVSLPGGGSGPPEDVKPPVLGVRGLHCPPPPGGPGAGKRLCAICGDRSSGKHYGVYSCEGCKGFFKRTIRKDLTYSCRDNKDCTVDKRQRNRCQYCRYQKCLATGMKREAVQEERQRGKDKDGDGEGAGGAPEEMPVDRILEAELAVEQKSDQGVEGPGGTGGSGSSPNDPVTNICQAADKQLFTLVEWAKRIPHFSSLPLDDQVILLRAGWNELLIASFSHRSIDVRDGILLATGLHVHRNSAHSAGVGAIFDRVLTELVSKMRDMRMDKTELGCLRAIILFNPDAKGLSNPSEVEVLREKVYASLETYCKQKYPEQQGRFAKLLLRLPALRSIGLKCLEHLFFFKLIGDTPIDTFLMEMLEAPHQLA
Chain of E-selectin (Homo sapiens) (P16581 whole entry, looked up): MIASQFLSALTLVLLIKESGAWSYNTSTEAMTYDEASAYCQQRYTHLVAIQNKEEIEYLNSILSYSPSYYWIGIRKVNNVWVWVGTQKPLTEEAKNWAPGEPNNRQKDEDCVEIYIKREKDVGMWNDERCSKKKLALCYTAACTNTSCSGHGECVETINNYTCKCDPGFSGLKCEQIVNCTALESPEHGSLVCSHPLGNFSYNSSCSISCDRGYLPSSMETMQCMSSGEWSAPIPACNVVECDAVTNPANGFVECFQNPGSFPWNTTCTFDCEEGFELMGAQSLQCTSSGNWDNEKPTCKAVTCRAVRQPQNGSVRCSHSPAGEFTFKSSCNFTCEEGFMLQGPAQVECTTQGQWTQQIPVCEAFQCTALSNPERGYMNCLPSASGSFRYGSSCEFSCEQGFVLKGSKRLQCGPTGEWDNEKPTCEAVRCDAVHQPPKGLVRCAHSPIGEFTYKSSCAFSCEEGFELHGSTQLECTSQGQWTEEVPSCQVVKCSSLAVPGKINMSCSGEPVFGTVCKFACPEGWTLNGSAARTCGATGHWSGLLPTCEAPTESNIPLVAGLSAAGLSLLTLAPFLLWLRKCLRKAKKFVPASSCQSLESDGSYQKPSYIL
Chain of human RAR-related Orphan Receptor beta (RORb), RORB (gene 6096) (Q92753 whole entry, looked up, the tested form may be a part): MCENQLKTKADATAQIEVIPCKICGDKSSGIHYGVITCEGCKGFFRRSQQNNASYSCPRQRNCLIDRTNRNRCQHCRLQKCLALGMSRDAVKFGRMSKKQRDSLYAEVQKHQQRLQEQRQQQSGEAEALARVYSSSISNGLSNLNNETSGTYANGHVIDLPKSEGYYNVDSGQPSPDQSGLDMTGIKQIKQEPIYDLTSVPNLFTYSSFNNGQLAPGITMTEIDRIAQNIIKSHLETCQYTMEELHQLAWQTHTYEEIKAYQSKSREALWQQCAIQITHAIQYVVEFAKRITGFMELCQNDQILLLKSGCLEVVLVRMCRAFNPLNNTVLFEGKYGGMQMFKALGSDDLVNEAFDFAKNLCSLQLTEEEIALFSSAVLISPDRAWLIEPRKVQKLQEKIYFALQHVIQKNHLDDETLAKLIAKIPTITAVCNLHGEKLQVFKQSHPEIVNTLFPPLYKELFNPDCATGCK
Chain of human Vitamin D Receptor (VDR), VDR (gene 7421) (P11473 whole entry, looked up, the tested form may be a part): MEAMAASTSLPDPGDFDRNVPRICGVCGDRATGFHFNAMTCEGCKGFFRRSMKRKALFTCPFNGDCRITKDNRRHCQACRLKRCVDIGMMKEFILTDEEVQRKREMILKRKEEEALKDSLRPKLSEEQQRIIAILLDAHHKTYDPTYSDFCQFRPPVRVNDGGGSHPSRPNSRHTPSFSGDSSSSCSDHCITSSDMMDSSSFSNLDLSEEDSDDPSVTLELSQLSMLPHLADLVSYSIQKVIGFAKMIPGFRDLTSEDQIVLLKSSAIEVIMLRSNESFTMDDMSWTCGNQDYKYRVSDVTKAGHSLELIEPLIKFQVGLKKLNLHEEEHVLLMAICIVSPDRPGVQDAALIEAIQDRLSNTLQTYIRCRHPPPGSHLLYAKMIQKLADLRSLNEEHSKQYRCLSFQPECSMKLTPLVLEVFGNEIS
Chain of Retinoic acid receptor RXR-alpha (Homo sapiens) (P19793 whole entry, looked up, the tested form may be a part): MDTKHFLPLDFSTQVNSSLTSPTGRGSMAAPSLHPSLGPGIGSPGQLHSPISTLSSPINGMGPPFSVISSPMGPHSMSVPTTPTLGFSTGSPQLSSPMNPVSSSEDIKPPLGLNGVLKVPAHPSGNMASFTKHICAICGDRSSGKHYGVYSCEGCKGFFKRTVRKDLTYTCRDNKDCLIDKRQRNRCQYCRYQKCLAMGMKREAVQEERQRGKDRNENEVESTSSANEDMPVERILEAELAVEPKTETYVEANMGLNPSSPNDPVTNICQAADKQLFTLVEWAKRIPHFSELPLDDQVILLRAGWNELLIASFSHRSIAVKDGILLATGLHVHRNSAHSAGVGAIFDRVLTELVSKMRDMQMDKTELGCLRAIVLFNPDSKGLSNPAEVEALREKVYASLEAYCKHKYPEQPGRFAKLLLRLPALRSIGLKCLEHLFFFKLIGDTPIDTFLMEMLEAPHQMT

CC(C)OC(=O)Nc1cccc(Cl)c1
inactive: [1] | [2] | [3] | [4] | [5] | [6] | [7] | [8] | [9] | [10] | [11] | [12] | [13] | [14] | [15] | [16] | [17] | [18] | [19] | [20]

CN1CSC(=S)N(C)C1
inactive: [1] | [2] | [3] | [6] | [8] | [10] | [14] | [17] | [18] | [20]
active: [5] 18.1 µM | [7] 31.2 µM | [9] 19 µM | [13] 20 µM | [15] 13.2 µM | [16] 6.08 µM | [19] 5.21 µM

CNC(=O)CSP(=S)(OC)OC
inactive: [1] | [2] | [5] | [6] | [7] | [8] | [9] | [10] | [12] | [13] | [14] | [15] | [16] | [17] | [18] | [19] | [20]

O=C(O)COc1ccc(Cl)cc1Cl
inactive: [1] | [4] | [5] | [6] | [7] | [8] | [9] | [10] | [12] | [13] | [14] | [15] | [16] | [17] | [18] | [20]

CNC(=O)Oc1cccc(N=CN(C)C)c1
inactive: [1] | [3] | [4] | [6] | [7] | [8] | [10] | [11] | [13] | [14] | [16] | [17] | [18] | [20]
active: [5] 20 µM | [9] 18.2 µM | [15] 39 µM

CCC(C)Nc1c([N+](=O)[O-])cc(C(C)(C)C)cc1[N+](=O)[O-] (stereo unspecified)
active: [5] 25.8 µM | [7] 31.3 µM | [8] 20 µM | [9] 20 µM | [13] 20.2 µM | [14] 11.1 µM | [15] 39 µM | [16] 20 µM | [17] 19.7 µM | [18] 14.7 µM
inactive: [1] | [4] | [6] | [10] | [12] | [20]

OCCOc1ccccc1
inactive: [1] | [2] | [3] | [4] | [5] | [6] | [7] | [8] | [9] | [10] | [12] | [13] | [14] | [15] | [16] | [17] | [18] | [20]

Oc1ccc(Cl)cc1Cc1ccccc1
active: [3] 13.6 µM [middle of 5 runs] | [5] 34.7 µM [middle of 6 runs] | [6] 33.8 µM [middle of 7 runs] | [7] 34.8 µM [middle of 7 runs] | [8] 14.5 µM [middle of 5 runs] | [9] 31.3 µM [middle of 7 runs] | [10] 33.6 µM [middle of 7 runs] | [13] 24.4 µM [middle of 7 runs] | [14] 32.8 µM [middle of 7 runs] | [15] 37.9 µM and 14.7 µM and 20 µM | [16] 28.2 µM [middle of 7 runs] | [17] 28.1 µM [middle of 7 runs] | [18] 34.7 µM [middle of 5 runs] | [20] 34 µM [middle of 7 runs]
inactive: [1] | [3] | [4] | [8]

ClC1C(Cl)C(Cl)C(Cl)C(Cl)C1Cl (stereo unspecified)
inactive: [1] | [3] | [4] | [5] | [6] | [7] | [8] | [9] | [10] | [13] | [14] | [15] | [16] | [17] | [18] | [20]
active: [4] 31.1 µM and 26.2 µM | [5] 20 µM and 25.7 µM and 5.22 µM | [9] 28.2 µM and 25.3 µM | [13] 18.5 µM and 28.3 µM and 20 µM | [15] 38.6 µM | [16] 5.2 µM | [17] 20 µM

CCc1ccc(C(=O)NN(C(=O)c2cc(C)cc(C)c2)C(C)(C)C)cc1
inactive: [1] | [2] | [3] | [4] | [5] | [6] | [8] | [9] | [10] | [11] | [14] | [15] | [16]
active: [7] 4.84 µM | [13] 11.8 µM | [17] 17.7 µM | [18] 15.4 µM | [20] 24.2 µM

From PubChem BioAssay (EPA / NIEHS)
